Compound activity as filed in PubChem.
Only some compounds are listed: those with a hit (about 19% of all), similar ones and a draw of the others.
IL-1B inflam inh: qHTS for Inhibitors of Inflammasome Signaling: IL-1-beta AlphaLISA Primary Screen | 360,000 tested, 4.7% active | THP-1 LPS/ATP IL-1B secretion, AlphaLISA, 16 h; stronger effect = lower value | activity change, % at 57.5 µM; in the data active = activity change below about -50%; inconclusive = mostly about -30% to -49%
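Secreted IL-1B measured by AlphaLISA bead assay after 16 h compound exposure of THP-1 cells; compounds (final up to 57.5 uM) added 1 h before LPS (250 ng/mL) and ATP (1.25 mM) stimulation; lower signal means less secretion.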
TDP1 cell noCPT: qHTS for Inhibitors of human tyrosyl-DNA phosphodiesterase 1 (TDP1): qHTS in cells in absence of CPT. DT40 Tdp1-/- hTDP1 cells, no CPT, ATP luminescence, 48 h. 420,000 tested, 15% active. Potency, µM (top dose mostly 46.2 µM), for the others: at the top dose activity change, negative = growth inhibition, most hits filed as inhibitors; note: potency is the fitted concentration of half-maximal effect; nearly all actives have a fitted effect of over 55% in size
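Growth of hTDP1-complemented DT40 Tdp1-knockout cells is measured by ATP luminescence after at least 48 hr compound exposure at 37 °C, with DMSO substituting for the 20 nM CPT used in the parallel screen.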
HT1080-NT tox: qHTS for induction of synthetic lethality in tumor cells producing 2HG: qHTS for the HT-1080-NT fibrosarcoma cell line; 360,000 tested, 1.6% active; AID 686970, 2013; HT-1080-NT fibrosarcoma viability, CellTiter-Glo ATP luminescence, 48 h; Potency, µM (titrated, usually from 46.1 µM), without a hit: at the top dose activity, negative = less viability, actives largely listed as cytotoxic;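 note: NT is the 2HG producing partner of a matched IDH1 knockdown line; potency is the fitted concentration of half-maximal effect; 0% = DMSO-treated cells and -100% = media-only wells without cells; nearly all actives have a fitted effect of over 55% in size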
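HT-1080-NT fibrosarcoma cells (2HG-overproducing), 750 cells/well in RPMI with 5% FBS, dosed after 2 h and incubated 48 h at 37C. CellTiter-Glo luminescence normalized to DMSO and no-cell wells; concentration-response curves fitted and classed.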
DT40 TDP1 CPT: qHTS for Inhibitors of human tyrosyl-DNA phosphodiesterase 1 (TDP1): qHTS in cells in presence of CPT; chicken DT40 Tdp1-/-;hTDP1 cells + 20 nM CPT, ATP luminescence, 48 h; Potency, µM (top dose mostly 46.2 µM), without a hit: at the top dose activity change, negative = growth inhibition, actives largely listed as inhibitors; 420,000 tested, 12% active; AID 686979, 2013; note: potency is the fitted concentration of half-maximal effect; nearly all actives have a fitted effect of over 55% in size
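Chicken DT40 Tdp1-/- cells stably complemented with human TDP1 were seeded at 400 cells/well in medium containing 20 nM camptothecin, exposed to pin-transferred compounds, and grown at 37 °C for at least 48 hr. Viability was read as ATP luminescence.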
HT1080 IDH1KD tx: qHTS for induction of synthetic lethality in tumor cells producing 2HG: qHTS for the HT-1080-IDH1KD cell line; 360,000 tested, 2% active; HT-1080 IDH1 knockdown viability, ATP luminescence, 48 h; Potency, µM (doses to about 46.1 µM), for inactives: at the top dose activity, negative = toxicity, most hits filed as cytotoxic; AID 686971, 2013;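 note: potency is the fitted concentration of half-maximal effect; 0% = DMSO wells and -100% = cell-free medium wells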
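% activity derives from luminescence (CellTiter-Glo), normalised to DMSO and no-cell wells. HT-1080-IDH1KD cells, 750/well, had 48 h compound exposure at 37 °C.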
Starred values were filed as active, the others as inactive; ? = inconclusive; / = no result given; ! = not confirmed by another sample; [ ] = remark or other dose. Unless noted, calls come from the whole dose curve; as a rule, active = well fitted curve in the direction sought with a large enough effect; inconclusive = small, poorly fitted or top-dose-only effect, or another doubt; inactive = no such curve, though single readings can be large; an effect the other way counts as inactive or inconclusive. Unless noted, % is set by controls: 0 for no effect and ±100 for the full control effect.

SMILES	IL-1B inflam inh	TDP1 cell noCPT	HT1080-NT tox	DT40 TDP1 CPT	HT1080 IDH1KD tx
Cc1ccc(-c2cc(C(=O)N/N=C/c3c(C)nn(C)c3C)c3ccccc3n2)c(C)c1	-20.6	?	-10.0%	?	-15.6%
Oc1ccccc1N=Nc1nc(-c2ccccc2)c(-c2ccccc2)[nH]1	-9.4	2.91µM*	?	2.59µM*	?
O=C(c1ccc2c(c1)N(Cc1ccc(Cl)cc1)C(=O)c1ccccc1S2(=O)=O)N1CCc2ccccc21	/	7.31µM*	/	5.8µM*	/
N#CC1=C(c2ccccc2)/C(=C/c2ccccc2)OC1=O	-104.4*	18.4µM*	10.4%	23.1µM*	0.7%
CC1=CC(=O)C=C(C)C1=NOC(=O)c1cccc([N+](=O)[O-])c1	-8.7	?	0.1%	10.3µM*	-18.8%
O=C(NCCC1=CCCCC1)c1ccc(Cl)c(S(=O)(=O)N2CCCCC2)c1	-13.4	23.1µM*	-11.2%	16.4µM*	?
CCCCC(=O)N(C)c1c(CC)nc2c(OCc3cccc(Cl)c3)cccn12	-5.2	23.1µM*	?	?	?
CC1=C(C(=O)Nc2ccc(C)cc2C)C(c2ccccc2[N+](=O)[O-])n2ncc(C(=O)Nc3ccccc3)c2N1 (stereo not given)	/	25.9µM*	/	?	/
COc1ccc2cc(C(=O)C3CCCN(C(=O)c4ccnn4C)C3)ccc2c1 (stereo not given)	-29.1	14.6µM*	0.0%	25.9µM*	-6.7%
CCOC(=O)c1ccc(NC(=O)CSc2nc3c(c(=O)n2C)SC(C)C3)cc1 (stereo not given)	16.3	25.9µM*	3.3%	18.4µM*	-3.1%
CC(OC(=O)c1nn(C)c(=O)c2ccccc12)C(=O)Nc1ccc(S(N)(=O)=O)cc1 (stereo not given)	12.3	-2.1%	1.4%	9.3%	-1.7%
Cc1ccc(NC(=O)CSc2ccccn2)cc1S(=O)(=O)N1CCOCC1	24.8	-13.5%	3.4%	-0.6%	-1.2%
CC(C)[C@H](NC(=O)c1cc2cc(Cl)ccc2n1C)C(=O)N[C@@H](C(=O)O)c1ccccc1	13.1	14.2%	-4.4%	-2.4%	0.1%
COc1cccc(C(=O)C2CCCN(C(=O)c3ccc(C#CC(C)(C)O)cc3)C2)c1 (stereo not given)	-0.5	14.6µM*	-3.1%	18.4µM*	-0.6%
COc1ccc(CN(C)CC2CCCN(CCc3ccccc3C)C2)cc1O (stereo not given)	-52.4*	?	?	-22.5%	?
Cc1nn(-c2ccccc2)c(N2CCCC2)c1/C=N/NC(=S)Nc1ccccc1F	0.0	?	?	13µM*	?
CC1(C)C2CC[C@]3(C)C(CC=C4[C@@H]5C[C@@](C)(CO)[C@@H](O)C[C@]56C[C@@H](OC6=O)[C@]43C)[C@@]2(C)CC[C@@H]1O (stereo not given in full)	0.8	1.1%	7.5%	14.3%	9.1%
COc1ccc2c(c1)CC/C(=C/c1ccccn1)C2=O	?	?	-22.8%	?	-22.9%
COc1cc(N)c(Cl)cc1C(=O)N[C@H]1CCN(CCCOc2ccc(F)cc2)C[C@@H]1OC	/	26.6µM*	/	-81.6%	/
Cc1nc(-c2ccc(Cl)cc2)sc1C1(C)CC(c2ccc(F)cc2)=NO1 (stereo not given)	7.2	-9.9%	7.9%	-8.8%	15.9%
CCOC(CCNC(=O)c1cc(-c2cccs2)nc2ccccc12)OCC	0.4	?	-3.5%	20.6µM*	-4.9%
O=Nc1c(O)[nH]c2ccc(Cl)cc12	-71.6*	?	-9.4%	-19.3%	-12.3%
O=C(CSc1ncnc2c1oc1ccccc12)Nc1cccc(Cl)c1	55.4	-17.4%	-11.8%	?	-22.7%
CC1=C(C(=O)N(C)C)CC(CC(=O)NCc2ccco2)C(=O)N1CCC1=CCCCC1 (stereo not given)	-4.6	-11.1%	5.5%	-1.6%	3.9%
CC(=O)NS(=O)(=O)c1ccc(NC(=O)[C@@H]2CCCN2S(=O)(=O)c2ccc(Cl)cc2)cc1	-4.3	23.3%	7.1%	1.2%	12.1%
SMILES	IL-1B inflam inh	TDP1 cell noCPT	HT1080-NT tox	DT40 TDP1 CPT	HT1080 IDH1KD tx
Cc1cccc(CN2CCC(Oc3ccc(C(=O)N4CCCC4)cc3)CC2)n1	2.3	-20.5%	3.9%	1.3%	10.3%
COCCNC(=S)N(CCc1c(C)[nH]c2ccccc12)Cc1ccco1	-8.7	-16.5%	-2.4%	-29.1%	-5.3%
CCCCC(=O)N(C)c1c(CC)nc2c(OCC(=O)N(C)C)cccn12	22.3	-1.4%	13.6%	1.3%	1.2%
Cc1ccccc1Cn1c([N+](=O)[O-])cnc1C	24.4	-12.2%	-1.9%	-5.3%	1.6%
Cc1cc(N2CCN(C)CC2)nc2ccc(NC(=S)NCCC(C)C)cc12	-6.0	14.6µM*	?	23.1µM*	-16.9%
Cc1ccccc1-c1cnc(C(O)c2cc(Cl)cc(Cl)c2)[nH]1 (stereo not given)	-23.8	?	?	?	?
CCOc1ccc2c(c1)C(C)=CC(C)(C)N2	-5.3	?	6.1%	13.3µM*!	-4.4%
CCNC(=S)N(CCc1c(C)[nH]c2ccc(Cl)cc12)Cc1ccco1	-59.0*	?	?	?	?
CC(C)NC(=S)N/N=C/c1cc(Br)ccc1O	31.7	4.61µM*	?	4.61µM*	?
Cc1ccc(S(=O)(=O)N/N=C\C=C\c2ccccc2)cc1	-4.7	-0.6%	-2.9%	-1.5%	0.8%
CC1=NNC(=O)C1CCC(=O)N/N=C/C(Br)=C/c1ccccc1 (stereo not given)	17.2	2.06µM*	1.6%	2.91µM*	1.7%
CC(C)(CN1CCCC1)NS(=O)(=O)c1ccc(Cl)cc1	-16.1	-23.0%	-1.2%	3.5%	0.4%
COc1ccc(O)c(/C=N/NC(=S)NCCc2ccccc2)c1	-97.4*	?	14.6µM*	?	?
CCOc1ccc(OCC)c(NS(=O)(=O)c2cc(Br)cc3c2N(C(C)=O)C(C)C3)c1 (stereo not given)	/	13µM*	/	?	/
COC(=O)C[C@@H]1OC[C@H](C)N1S(=O)(=O)c1ccc(C)cc1	-5.4	0.0%	25.4%	-2.6%	19.2%
CCCCN(CC)C(=O)C1CCCN(c2ncnc3c2nc2n3CCCCC2)C1 (stereo not given)	/	20.6µM*	/	?	/
O=C(Nc1ccc(S(=O)(=O)N2C[C@@H]3C[C@@H](C2)c2cccc(=O)n2C3)cc1)c1ccc(F)cc1	-6.8	1.6%	12.8%	0.3%	-0.3%
C=CC[C@@H](CC(=O)NCCO)C(=O)N[C@@H](COC(=O)[C@@H](CC=C)Cc1ccc(F)cc1)Cc1ccccc1	-5.8	?	-1.5%	18.4µM*	-9.3%
Cn1c(SCC2CCCO2)nnc1C1CCN(Cc2ccccc2O)CC1 (stereo not given)	/	-4.8%	/	8.8%[9.04 µM]	/
